Mdm2 MdmX PPI = disrupts the human Mdm2-MdmX interaction; O15151+Q00987; SaOS-2 split-luciferase Mdm2/MdmX complementation, luminescence; inhibition, % at 8 µM; 3% of 330,000 active; AID 485346;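 active = inhibition of at least 50% at 8 µM in the primary screen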
Gli-Sufu antag = antagonists of Gli-Sufu signaling; AID 588413; inhibition, % at 5 µM; Sufu-KO-LIGHT fibroblasts, Gli luciferase reporter luminescence; 0.74% of 340,000 active;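 active = inhibition above about 55%, limit read from the data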;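 note: 0% = DMSO-treated cells and 100% = wells with medium but no cells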
Beta cell apopt = blocks beta cell apoptosis. protection from apoptosis, % (no concentration beside the values). 0.8% of 300,000 active. AID 435005. INS-1E cytokine-induced death, ATP luminescence, 48 h; percent of positive-control rescue, neutral wells zero;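 active = Every replicate reaches about 75%, or at least half do and their mean reaches it too, limit read from the data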;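 note: 0% = cytokine-treated negative control wells and 100% = positive control rescue; higher means more ATP so stronger rescue from cytokine killing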
CSC inhib = cancer stem cell inhibition; 1.1% of 300,000 active; inhibition, % at 7.5 µM; cancer stem cell-like cells viability, luminescence; in the data active = inhibition above about 75%; tested in HMLE shEcad cells
GRIN3A LBD mod = modulates the human NR3A ligand-binding domain; NR3A LBD differential scanning fluorimetry, Tm shift; 0% = protein alone, 100% = glycine-bound protein; Tm shift relative to glycine control, % at 25 µM; 2.5% of 340,000 active; AID 1259313;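 active = melting temperature shift of at least 10% of the positive control shift, at one fixed dose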
MPTP inh = permeability transition pore inhibition | isolated mouse mitochondria, Ca2+ swelling absorbance, 30 min | inhibition, % at 10 µM | 1.4% of 360,000 active | AID 602449;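 active = inhibition of 50% or more, scaled per plate between neutral and stimulator controls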;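 note: 0% = DMSO wells given calcium and 100% = 1 mM EGTA wells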
Mdm2-MdmX conf = confirmation of human Mdm2/MdmX interaction inhibitors; shares compounds with Mdm2 MdmX PPI; Mdm2-MdmX binding, luminescent assay; inhibition, % at 8 µM; 55% of 10,000 active; in the data active = inhibition above about 40%
FLuc counter = inhibits full-length luciferase, flagging false Mdm2/MdmX hits; shares compounds with Mdm2 MdmX PPI; SaOS-2 full-length luciferase counterscreen, luminescence; 77% of 6,200 active; inhibition, % at 8 µM; AID 504607;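 active = mean inhibition at 8 µM reaching about 37%, which flags the compound as non-specific, limit read from the data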;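 note: p53-null SaOS-2 cells with luciferase driven by a doxycycline-inducible promoter; compound on cells about two nights before reading with doxycycline added after day one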
* marks the source's active call; other numbers are inactive results; / = not tested or not shown. Shown are actives, neighbours in structure and some others; about 6.6% of the full set was active somewhere.

SMILES	Mdm2 MdmX PPI	Gli-Sufu antag	Beta cell apopt	CSC inhib	GRIN3A LBD mod	MPTP inh	Mdm2-MdmX conf	FLuc counter
O=C(NNc1nc2ccc(Cl)cc2s1)c1cc(-c2cccs2)nc2ccccc12	53*	7	6	109*	-5	12	62*	61*
Cc1ccc(/C=N/NC(=O)c2ccc3ccccc3c2)s1	56*	-16	7	50	4	-2	68*	73*
COc1ccc(C2=NS(=O)(=O)N(C)C(C(=O)NC3CCCCC3)=C2)cc1OC	23	12	-1	-1	2	0	/	/
Cc1ccc(C(C)C)c(OCC(=O)NNC(=O)CC2OC(=O)c3ccccc32)c1 (stereo not given)	18	-6	3	-1	1	0	/	/
CCOc1ccccc1/C=N/n1c(C2CCCCC2)n[nH]c1=S	-4	1	-2	3	1	0	/	/
Cc1cc(NCc2ccccn2)n2nc(C)c(-c3ccc(Cl)cc3)c2n1	61*	-16	39	77*	-4	-2	21	/
COc1cccc(C2C3=C(N=c4s/c(=C\c5ccccc5O)c(=O)n42)c2ccccc2CC3)c1OC (stereo not given)	95*	/	7	-10	/	/	50*	53*
CC1c2nc3ccccc3n2C(CC(=O)NC2CC2)C(=O)N1Cc1ccccc1 (stereo not given)	-1	7	-1	-8	-2	3	/	/
CN(c1ccc(OCC(=O)Nc2ccccc2C(=O)O)cc1)S(=O)(=O)c1ccc(Cl)cc1	90*	9	-1	49	-13	0	40*	39*
CC(/C=N/n1c(COc2ccccc2)n[nH]c1=S)=C\c1ccco1	25	-2	1	-15	4	3	/	/
COC(=O)c1c(NC(=O)CSc2ncnc3c2cnn3-c2ccccc2Cl)sc2c1CCCC2	53*	10	7	12	-1	9	13	/
CCOc1ccc(C(NC(=O)CC)c2c(O)ccc3ccccc23)cc1 (stereo not given)	30	-4	-5	47	-3	1	/	/
CN(C)CC(C(=O)c1ccccc1)c1ccccc1 (stereo not given)	100*	33	106*	54	-2	4	85*	52*
CCC(CC)C(=O)Nc1nnc(SCC(=O)NC2CC2)s1	-5	-14	/	-3	-2	0	/	/
COC(=O)C[C@H]1c2ccccc2S(=O)(=O)N1Cc1ccc(OC)cc1	6	2	-2	-5	-2	0	/	/
COc1ccccc1N1CCN(C(=O)c2ccc(-c3ccc(Cl)cc3)o2)CC1	56*	-3	17	54	4	0	56*	59*
COc1cc2c(cc1NC(=O)COc1ccc3ccccc3c1)oc1ccccc12	62*	-16	0	12	-2	-1	24	/
O=C(OCCN1C(=O)c2cccc3c(N4CCOCC4)ccc(c23)C1=O)c1ccc(Cl)cc1	73*	-8	4	7	7	0	53*	69*
CCCNC(=O)c1nnsc1S(=O)c1ccc(Cl)cc1 (stereo not given)	97*	14	/	/	-1	0	100*	2
COc1ccc(S(=O)(=O)N2CCC(C(N)=O)(N3CCCCC3)CC2)cc1	-5	1	2	-5	0	-1	/	/
O=C(Nc1cc(C(F)(F)F)ccc1N1CCOCC1)C1=NN(c2ccccc2)C(=O)CC1	22	20	28	32	1	0	/	/
COc1ccc(-c2nn(-c3ccccc3)cc2/C=C(\C#N)C(N)=O)cc1[N+](=O)[O-]	-6	9	-4	-6	-6	0	/	/
CSc1nsc(N/N=C/c2ccc3c(c2)OCO3)c1C#N	-129	-126	26	4	5	1	/	/
CC(C)CN(C(=O)COC(=O)C12CC3CC(CC(C3)C1)C2)c1c(N)n(Cc2ccccc2)c(=O)[nH]c1=O	61*	31	99*	23	-2	0	72*	47*
N#CC1=C2SCC(O)(c3ccccc3)N2C(=O)CC1c1ccccc1F (stereo not given)	87*	22	30	43	1	0	83*	40*
SMILES	Mdm2 MdmX PPI	Gli-Sufu antag	Beta cell apopt	CSC inhib	GRIN3A LBD mod	MPTP inh	Mdm2-MdmX conf	FLuc counter
O=C(c1c[nH]c2ccccc12)C(Cl)c1ccccc1 (stereo not given)	79*	10	-25	83*	-17	2	69*	52*
N#C/C(=C\c1c(Cl)cccc1Cl)c1nc2ccccc2o1	82*	-12	9	-26	0	0	36	/
COC(=O)c1cc(=O)n(Cc2ccco2)c(=Nc2ccc(F)c(Cl)c2)s1	100*	6	14	94*	-1	2	35	65*
O=C(CCCN1C(=O)/C(=C/c2cccc(Br)c2)SC1=S)N1CCOCC1	61*	0	-4	-2	2	-2	21	/
CSc1nc(Cc2ccccc2)nc2ccccc12	13	3	-8	30	0	0	/	/
CCN(CC)c1ccc(C(=O)OCC(=O)Nc2cc3oc4ccccc4c3cc2OC)cc1	51*	-20	2	/	0	1	26	/
COC(=O)[C@]12CCCCC=C1N(Cc1cccc3ccccc13)C(=O)[C@H](CC(=O)NCc1cccc(C(F)(F)F)c1)C2	/	/	/	/	/	0	/	/
Brc1cccc(-c2nc3c4ccccc4ccn3c2Cc2ccccc2)c1	/	/	/	/	/	3	/	/
CC(=O)c1ccc(OCCCC(=O)NNC(=O)c2ccccn2)cc1	63*	-2	-1	/	-1	-2	6	/
COc1ccccc1NC(=O)N(Cc1ccco1)Cc1cc2cc(C)cc(C)c2[nH]c1=O	53*	-2	7	0	-3	-2	37	/
CC(=O)c1cccc(NC(=O)c2ccc([N+](=O)[O-])o2)c1	5	-10	-3	28	0	1	/	/
O=S1(=O)CC(N2CCCCC2)CN1Cc1cn(Cc2cccc(C(F)(F)F)c2)nn1 (stereo not given)	/	/	/	/	/	-2	/	/
Cc1ccc2nc(-c3ccc(O)c(O)c3)cn2c1	-58	-2	16	37	-1	-1	/	/
CCOc1ccc(/C=C/C(O)=C2/C(=O)N(C)C3(C)CC2c2ccccc2O3)cc1OC (stereo not given)	67*	9	0	78*	0	0	69*	41*
CN1CCC(N(C)S(=O)(=O)c2ccc(NC(=O)c3ccc(S(=O)(=O)N(C)C)cc3)cc2)CC1	-9	6	-13	-24	1	0	/	/
Cc1ccccc1OCC(=O)N/N=C/c1cn(Cc2ccccc2)c2ccccc12	31	-1	-4	0	7	1	/	/
COc1ccc(/C=C/c2cc(-c3ccc(C)cc3)o[n+]2C)cc1	74*	87*	116*	92*	-1	11	96*	51*
COc1cc(NC(=O)COC(=O)c2[nH]c(C)c(C(C)=O)c2C)cc(OC)c1	51*	11	-21	-1	-8	2	24	/
CCOC(=O)c1cc(-c2ccccc2C)nn1CC1CC(c2ccc(OC)cc2)=NO1 (stereo not given)	5	-10	4	27	0	2	/	/
